These results are taken from PubChem BioAssay (NCI).

Among the test systems are HCT-15 colon; HT29 colon; SNB-75 CNS; SNB-19 CNS; U251 CNS; PC-3 prostate; SK-MEL-5 melanoma; UACC-62 melanoma; LOX IMVI melanoma; SK-MEL-28 melanoma; SK-MEL-2 melanoma; EKVX NSCLC; SN12C renal; UO-31 renal; TK-10 renal; ACHN renal; CAKI-1 renal; A498 renal; CCRF-CEM leukemia; MOLT-4 leukemia.
Test in all cases: NCI-60 one-dose screen, 48 h (100 = growth as untreated, 0 = no growth, -100 = all killed)
Holding throughout (details): 10 µM unless noted

The panel holds about 83,000 compounds, 20% with a hit somewhere; the sample as a whole holds those more often.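 Plates (96-well) were seeded with cells, treated with compound at one concentration, and incubated for 48 hours before percent growth was determined.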 Unmarked numbers belong to inactive results. Calls of active or inactive are those of the source. How the source made its calls: active means growth percent below 10; inactive means the rest.

In the case of `COc1cc2c(/C=C3\C(=O)Nc4ccccc43)c(C(=O)O)[nH]c2cc1C`, the growth was 105% in the assay with HCT-15 colon; 89.8% in the assay with HT29 colon; 66.3% with SNB-75 CNS; 113% with SNB-19 CNS; 96.4% in the assay on U251 CNS; 79.8% in the assay with PC-3 prostate. Also, the growth is 109% in the assay on SK-MEL-5 melanoma; 84.3% in the assay with UACC-62 melanoma; 92.7% in the assay with LOX IMVI melanoma; 81.6% with SK-MEL-28 melanoma; 101% with SK-MEL-2 melanoma; 89.2% in the assay with EKVX NSCLC. Further, the growth in the assay on SN12C renal was 99.7%; in the assay with UO-31 renal, 55%; with TK-10 renal it was 134%; in the assay with ACHN renal it was 90.5%; in the assay on CAKI-1 renal, 94.8%; in the assay on A498 renal, 136%. Further, the growth in the assay with CCRF-CEM leukemia is 88.7%; in the assay with MOLT-4 leukemia, 84%.

With `COC(c1ccc2ccccc2c1)C(C)C(F)F` (stereo not given), the growth in the assay on HCT-15 colon is 112%; with HT29 colon, 98.2%; in the assay with SNB-75 CNS, 95.9%; in the assay with SNB-19 CNS it was 101%; in the assay on U251 CNS it was 102%; in the assay on PC-3 prostate, 96.6%. The growth in the assay on SK-MEL-5 melanoma was 112%; with UACC-62 melanoma it was 93.4%; in the assay on LOX IMVI melanoma, 101%; in the assay with SK-MEL-28 melanoma, 96.3%; with SK-MEL-2 melanoma it was 97.8%; with EKVX NSCLC, 100%. Also, the growth with SN12C renal was 98.2%; in the assay with UO-31 renal it was 90.6%; in the assay on TK-10 renal it was 86.4%; in the assay on ACHN renal it was 100%; in the assay on CAKI-1 renal it was 95.9%; in the assay on A498 renal, 99.7%. For the same molecule, the growth was 62.2% in the assay on CCRF-CEM leukemia and 99.3% in the assay with MOLT-4 leukemia.

In the case of `NC(=S)N/N=C/c1cn(-c2ccccc2)nc1-c1cc2ccccc2oc1=O`, the growth was 28.2% with HCT-15 colon; 14.7% with HT29 colon; 8.48% (active) in the assay with SNB-75 CNS; 56.6% with SNB-19 CNS; 45.2% with U251 CNS; 67.5% in the assay on PC-3 prostate. Further, the growth with SK-MEL-5 melanoma was 46.3%; in the assay with UACC-62 melanoma, 34.2%; in the assay on LOX IMVI melanoma, 46.3%; with SK-MEL-28 melanoma it was 69.7%; with SK-MEL-2 melanoma, 39.2%; in the assay with EKVX NSCLC it was 75.3%. In addition, the growth with SN12C renal was 63.1%; with UO-31 renal it was 50.7%; with TK-10 renal it was 77.2%; in the assay with ACHN renal, 77.4%; in the assay on CAKI-1 renal it was 44.1%; in the assay on A498 renal, -6.2% (active). For the same molecule, the growth in the assay on CCRF-CEM leukemia is 53.7%; in the assay on MOLT-4 leukemia, 33.4%.

For `Clc1nccc2c(-c3csc(-c4c[nH]c5ccccc45)n3)c[nH]c12`, the growth with HCT-15 colon is -39.6% (active); in the assay on HT29 colon, 23.6%; in the assay on SNB-75 CNS it was 41.4%; with SNB-19 CNS, 71.8%; with U251 CNS it was 20.9%; in the assay with PC-3 prostate it was 40.1%. Also, the growth in the assay with SK-MEL-5 melanoma is 55.8%; with UACC-62 melanoma, 43.9%; in the assay on LOX IMVI melanoma, 28.2%; with SK-MEL-28 melanoma it was 23.9%; in the assay on SK-MEL-2 melanoma, 79.5%; in the assay with EKVX NSCLC, 63.2%. The growth in the assay with SN12C renal was 59.2%; in the assay with UO-31 renal it was 25.9%; with TK-10 renal it was 55.8%; with ACHN renal, 24.4%; with CAKI-1 renal, 52.3%; in the assay on A498 renal, 32.7%. The growth is 31.1% in the assay on CCRF-CEM leukemia and 40.5% in the assay on MOLT-4 leukemia.

Take `CCOC(=O)NN1CC(O)=C(c2nc(-c3ccc(Br)cc3)cs2)C1=N`: the growth was 115% in the assay with HCT-15 colon; 108% with HT29 colon; 101% in the assay on SNB-75 CNS; 98.7% with SNB-19 CNS; 113% with U251 CNS; 85.2% in the assay with PC-3 prostate. Moreover, the growth with SK-MEL-5 melanoma was 103%; in the assay on UACC-62 melanoma it was 110%; in the assay with LOX IMVI melanoma it was 106%; with SK-MEL-28 melanoma, 113%; with SK-MEL-2 melanoma, 128%; in the assay with EKVX NSCLC, 104%. Also, the growth with SN12C renal is 161%; with UO-31 renal it was 87%; in the assay with TK-10 renal, 116%; in the assay with ACHN renal, 111%; in the assay with CAKI-1 renal, 92.9%; with A498 renal it was 93.4%. In addition, the results for the growth in the assay on CCRF-CEM leukemia and in the assay with MOLT-4 leukemia were 86.2% and 75.9%, respectively.

For `CCCn1c(=S)sc2c1nc(C)n1c(Nc3ccccc3)nnc21`, the growth in the assay with HCT-15 colon was 74.8%; in the assay on HT29 colon, 87.5%; in the assay with SNB-75 CNS, 102%; with SNB-19 CNS, 70.8%; with U251 CNS, 60.9%; with PC-3 prostate, 93.5%. In addition, the growth in the assay with SK-MEL-5 melanoma is 35%; in the assay on UACC-62 melanoma, 32.3%; in the assay on LOX IMVI melanoma, 66.2%; with SK-MEL-28 melanoma, 104%; in the assay with SK-MEL-2 melanoma it was -0.18% (active); in the assay on EKVX NSCLC, 36.6%. The growth in the assay with SN12C renal is 55.6%; with UO-31 renal, 71.6%; in the assay with TK-10 renal, 86.7%; with ACHN renal, 82.8%; in the assay on CAKI-1 renal it was 93.9%; with A498 renal, 57.2%. Also, the growth was 66.3% in the assay with CCRF-CEM leukemia and 31.1% with MOLT-4 leukemia.

On to `C=C(C)[C@@H]1CC[C@]2(CO)CC[C@]3(C)[C@H](CC[C@@H]4[C@@]5(C)CCC(NCCc6ccc(O)cc6)C(C)(C)[C@@H]5CC[C@]43C)[C@@H]12` (stereo not given in full), for which the growth with HCT-15 colon was -92.8% (active); in the assay on HT29 colon, -87.9% (active); with SNB-75 CNS, -86.7% (active); in the assay on SNB-19 CNS it was -82.1% (active); with U251 CNS, -94.2% (active); in the assay with PC-3 prostate, -84.2% (active). Moreover, the growth is -95.4% (active) in the assay with SK-MEL-5 melanoma; -89.3% (active) in the assay with UACC-62 melanoma; -96.8% (active) in the assay with LOX IMVI melanoma; -88.8% (active) in the assay with SK-MEL-28 melanoma; -85% (active) with SK-MEL-2 melanoma; -52.1% (active) with EKVX NSCLC. Besides, the growth is -88.9% (active) in the assay with SN12C renal; -96.9% (active) in the assay with UO-31 renal; -94.5% (active) in the assay on TK-10 renal; -100% (active) in the assay with ACHN renal; -58.5% (active) in the assay with CAKI-1 renal; 6.99% (active) with A498 renal. Moreover, the values for the growth in the assay with CCRF-CEM leukemia and in the assay with MOLT-4 leukemia were -41.3% (active) and -43.8% (active), respectively.

Regarding `N#Cc1c(-c2cccc([N+](=O)[O-])c2)cc(-c2ccc(Nc3nc(Nc4ccc(F)cc4)nc(Nc4ccc(F)cc4)n3)cc2)nc1N`, the growth with HCT-15 colon is 103%; in the assay with HT29 colon it was 113%; in the assay on SNB-75 CNS, 102%; with SNB-19 CNS, 104%; in the assay with U251 CNS, 110%; in the assay on PC-3 prostate, 92%. Moreover, the growth was 84.4% in the assay on SK-MEL-5 melanoma; 110% with UACC-62 melanoma; 97.9% with LOX IMVI melanoma; 114% with SK-MEL-28 melanoma; 68.1% in the assay with SK-MEL-2 melanoma; 137% with EKVX NSCLC. Besides, the growth with SN12C renal was 137%; with UO-31 renal, 83.7%; in the assay on TK-10 renal, 128%; in the assay with ACHN renal, 108%; in the assay with CAKI-1 renal, 113%; in the assay on A498 renal, 115%. The growth in the assay with CCRF-CEM leukemia is 78%; with MOLT-4 leukemia, 84.6%.
